Assay outcomes deposited in PubChem by several laboratories.
Hits are enriched below; roughly 2.8% of the tested compounds scored in any of these assays.
MRP reversal = compounds reversing MRP-mediated drug resistance; H69AR cells + 2 uM doxorubicin, CellTiter-Glo, 72 h; differential viability (reversal), % at 10 µM; 0.04% of 85,000 active; AID 602;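 active means viability drop by adding the cancer drug above about 55%, with treated viability meeting a 40% cutoff, limit read from the data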;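 further: viability without doxorubicin minus viability with 2 µM doxorubicin for each compound; larger differential means the compound sensitizes cells more to doxorubicin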
ERa coact pot = ER-alpha (human) coactivator binding potentiation; coactivator binding (% of control), % at 25.6 µM; P03372; TR-FRET ERalpha-LBD/SRC-Cy5 coactivator binding, 2 h; 100 = basal binding, no effect; 1.3% of 86,000 active; AID 639; in the data active means activity above about 200%;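 further: binding measured in presence of low estradiol as agonist stimulus; 0% = peptide alone without receptor and 100% = receptor with peptide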
Target sequence (P03372 whole entry, looked up, the tested form may be a part): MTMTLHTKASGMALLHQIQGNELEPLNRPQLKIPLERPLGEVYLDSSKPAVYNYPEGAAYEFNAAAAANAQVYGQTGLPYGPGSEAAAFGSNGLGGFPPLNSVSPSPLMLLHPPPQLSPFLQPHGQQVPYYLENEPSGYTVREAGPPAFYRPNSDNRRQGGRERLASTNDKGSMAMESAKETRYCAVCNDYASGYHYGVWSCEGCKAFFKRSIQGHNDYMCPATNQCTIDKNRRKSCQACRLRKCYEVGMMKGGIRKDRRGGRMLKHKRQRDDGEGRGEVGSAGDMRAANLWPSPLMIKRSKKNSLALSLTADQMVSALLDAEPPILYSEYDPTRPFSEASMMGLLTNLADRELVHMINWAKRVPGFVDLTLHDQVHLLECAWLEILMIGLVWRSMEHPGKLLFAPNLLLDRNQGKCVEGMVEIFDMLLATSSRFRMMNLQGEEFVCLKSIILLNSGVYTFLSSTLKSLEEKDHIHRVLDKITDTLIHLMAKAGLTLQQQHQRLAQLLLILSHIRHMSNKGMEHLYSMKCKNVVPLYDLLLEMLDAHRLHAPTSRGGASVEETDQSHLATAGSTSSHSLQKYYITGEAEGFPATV
ERb SRC1 inh = ER-beta (human) coactivator binding inhibition; Q92731; 1.3% of 86,000 active; TR-FRET ER-beta LBD / SRC1-Cy5 peptide binding; receptor agonist-loaded with 1 µM estradiol; inhibition, % at 25.6 µM; AID 633;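 active means compounds whose percent inhibition of the receptor-coactivator binding signal exceeds about 50% in the single-dose screen, limit read from the data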;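 further: 0% = receptor plus peptide wells without compound and 100% = peptide-only wells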
MRP1 act = MRP-1 activation. AID 799. 0.61% of 140,000 active. viability increase, % at 10 µM. H69AR cells + doxorubicin, viability rescue, CellTiter-Glo;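 active means viability gain under doxorubicin at or above a set limit, the compound median plus 3 SD, cut at about 4.7% in these data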;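 further: MRP-1 overexpressing cells given doxorubicin 25 µM after compound pretreatment; 18-22 h compound pretreatment then 72 h with doxorubicin before readout; 0% = doxorubicin-only wells and 100% = vehicle-treated cells without doxorubicin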
ERa coact inh = blocks coactivator binding to human estrogen receptor alpha; TR-FRET ER-alpha LBD / SRC-1 peptide, estradiol-bound; 1.7% of 86,000 active; AID 629; inhibition, % at 25.6 µM; in the data active means inhibition above about 50%;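 further: 0% = receptor plus peptide control and 100% = peptide only without receptor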
Smad3 FoxH1 inh = Smad3 (human) transcription factor binding inhibition. P84022. TR-FRET Smad3/Dy647-FoxH1 peptide binding, europium anti-His. inhibition, % at 25 µM. 0.29% of 88,000 active. AID 630;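 active means compounds that reduce the energy-transfer binding signal between the protein and its labelled peptide by more than half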;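 further: 0% = Smad3 plus labelled peptide maximal FRET and 100% = peptide-only background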
Numbers without * were called inactive; . = no result shown; [ ] = another dose, or the depositor's remark.

SMILES | MRP reversal | ERa coact pot | ERb SRC1 inh | MRP1 act | ERa coact inh | Smad3 FoxH1 inh
CC(CO)(CO)N=Cc1cc(I)cc(I)c1O | . | . | . | . | . | -5.5
Cc1cc(C)n(CC(=O)N/N=C/c2cccs2)n1 | . | . | . | -0.4 | . | .
CCCNC(=O)C1CCN(S(=O)(=O)c2ccc(Br)cc2)CC1 | 6.9 | 121.4 | 2.2 | -0.1 | 0.1 | -2.1
Cn1c(=O)cc(SCC(=O)Nc2cccnc2)c2ccccc21 | 8.8 | 263.9*[fluorescence artefact?] | -10.0 | 0.4 | 5.2 | 13.3
CC(=O)Nc1nc(C=C(Cl)Cl)cs1 | 8.6 | 14.9 | 61.2*[fluorescence artefact?] | -2.7 | 64.7* | 7.2
NCC(=O)N[C@H](CO)C(=O)O | . | . | . | . | . | -1.8
Cc1ccccc1C(=O)N1CCC(C(=O)Nc2ccc3c(c2)OCO3)CC1 | . | . | . | -0.6 | . | .
COc1cccc(-c2cc(C(=O)Nc3cc(C)on3)no2)c1 | 3.9 | 428.1*[fluorescence artefact?] | 30.1 | 1.6 | 22.9 | 6.4
Cc1ccc2oc(=O)c3cnn(CC(=O)N4CCN(c5ccccc5)CC4)c3c2c1 | -5.2 | 106.4 | -2.3 | -3.2 | -5.3 | -2.0
COC(=O)c1oc2ccc(Br)cc2c1NC(=O)CCCN1C(=O)c2ccccc2C1=O | -26.9 | 131.2 | 25.9 | 0.9 | 52.5* | -31.7
COc1ccc(/C=N\NC(=O)c2cc(O)c(O)c(O)c2)cc1CN1CCN(c2ccc(F)cc2)CC1 | . | . | . | 11.9* | . | .
CC(Sc1nncn1C)C(=O)Nc1ccc(Cl)cn1 (stereo not given) | . | . | . | 4.9* | . | .
CCN1C(=O)/C(=c2\o/c(=C3\C=Cc4ccccc4N3CC)c(=O)n2CC)SC1=S | -10.7 | 18.0 | 35.9 | -0.6 | 77.2*[fluorescence artefact?] | 2.1
O=C(CSc1ncnc2c1oc1ccccc12)N1CCCc2ccccc21 | -0.9 | 202.2*[fluorescence artefact?] | 39.1 | -2.7 | 33.2 | 16.4
CCN(CC)c1ccc(-c2c(C#N)c(N)nc(OC)c2C#N)cc1 | -6.8 | 212.5*[fluorescence artefact?] | 25.6 | -1.5 | 21.1 | 8.0
Cc1ccc(-c2nc3ccccc3s2)cc1S(=O)(=O)N1CCCC1 | -36.6 | 71.5 | -5.0 | 0.1 | 1.5 | -2.3
CC[C@H]1CN(C)[C@@H]2Cc3c([nH]c4ccccc34)C(=O)C[C@H]1[C@H]2C(=O)OC | . | . | . | . | . | 1.2
Clc1ccccc1C(Nc1ncccn1)Nc1ncccn1 | . | . | . | . | . | 8.2
O=C(Cc1ccccc1)Nc1ccccc1Oc1ccccc1 | . | . | . | 8.1* | . | .
Cc1nnc(NC(=O)C(C)Oc2ccc3c(C)cc(=O)oc3c2)s1 (stereo not given) | 3.3 | 95.7 | 7.2 | 7.7* | -1.4 | -2.5
Cc1cc(NC(=O)CN2CC3CC(C2)c2cccc(=O)n2C3)nc2c1c(=O)oc1ccccc12 (stereo not given) | 10.0 | 46.5 | 57.6* | . | 61.3*[fluorescence artefact?] | 11.5
O=C(NC(=S)Nc1ccccc1N1CCCCC1)c1ccc(-c2cccc([N+](=O)[O-])c2)o1 | -2.0 | 105.2 | -4.4 | 8.0* | -1.8 | -0.7
COc1cccc(CN(C)CC(=O)NC(=O)NCc2ccco2)c1 | -1.2 | 102.9 | 38.7 | -1.0 | 57.5*[fluorescence artefact?] | -8.0
O=C(c1cc2sccc2n1Cc1ccccc1)N1CCc2ccccc21 | -4.0 | 509.5* | 5.4 | -3.2 | 13.8 | -2.9
Cc1ccnn1CC(=O)N/N=C/c1ccc2c(c1)OCO2 | . | . | . | -2.3 | . | .
SMILES | MRP reversal | ERa coact pot | ERb SRC1 inh | MRP1 act | ERa coact inh | Smad3 FoxH1 inh
CC(=O)Nc1nonc1-c1nc2ccccc2n1CC1CC1 | 10.1 | 89.5 | 4.0 | -2.5 | 1.1 | -13.7
O=C(NCc1nnc2c3ccccc3c(-c3ccccc3)nn12)c1ccccc1Cl | . | . | . | 0.0 | . | .
C=CCOC(=O)C(C#N)c1nc2ccccc2nc1N1CCN(c2ccccc2OCC)CC1 (stereo not given) | 5.1 | 127.6 | -5.8 | 5.2* | -10.0 | -2.4
O=C1C(c2ccnc3ccccc23)=C(O)c2ccccc21 | -6.1 | 309.1* | 38.2 | -6.8 | 32.0 | 19.2
O=C(NC1CCCCC1)C12CC3CC(CC(Cl)(C3)C1)C2 | . | . | . | -2.1 | . | .
N#Cc1ccc(-c2ccc3c(c2)OCO3)nc1SCC(=O)OCc1ccccc1 | 20.0 | 245.9*[fluorescence artefact?] | -4.7 | -3.4 | 17.3 | -14.8
C/C(=N\Nc1ccc2ccccc2n1)c1ccccc1O | . | . | . | . | . | 9.3
